Source: PubChem
A selection: hits, their analogues and other compounds. The true share with any hit is near 8.7%.
VACV Venus inh: qHTS for Stage-Specific Inhibitors of Vaccinia Orthopoxvirus: Venus Reporter Primary qHTS | Vaccinia virus Venus reporter expression, fluorescence | AID 720580, 2013 | actives 0.46% (n = 330,000) | Potency, µM (series often up to 36.5 µM), inactives show top-dose activity change, negative = inhibition, actives largely listed as inhibitors; calls by dose curve; tested in A549 cells; note: nearly all actives have a fitted effect of over 30% in size
Pf growth 48h: Primary qHTS for delayed death inhibitors of the malarial parasite plastid, 48 hour incubation | P. falciparum luciferase growth in erythrocytes, 48 h | Potency, µM (doses to about 28.7 µM), without a hit: top-dose activity change, negative = inhibition, actives largely listed as inhibitors | actives 5.9% (n = 310,000) | AID 504832, 2011
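In quantitative HTS format, infected erythrocytes bearing luciferase-reporter parasites were treated for a single generation at 37 C. Luminescence after adding detection reagent served as the growth measure.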
Vaccinia mCherry: qHTS for Stage-Specific Inhibitors of Vaccinia Orthopoxvirus: mCherry Reporter Primary qHTS; Potency, µM (titrated, usually from 36.5 µM), for inactives: at the top dose activity change, negative = inhibition, hits mostly inhibitors; Vaccinia virus mCherry reporter infection, fluorescence; actives 0.63% (n = 310,000); calls by dose curve; tested in A549 cells; note: nearly all actives have a fitted effect of over 35% in size
AMA1-RON2 inh: qHTS for Inhibitors of AMA1-RON; Towards Development of Antimalarial Drug Lead: Primary Screen. AID 720542, 2013. AlphaScreen AMA1-biotinylated RON2 peptide binding. actives 0.2% (n = 360,000). Potency, µM (titrated, usually from 58.2 µM), for the others: at the highest dose activity change, negative = inhibition, usual class: inhibitors;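 note: 0% = vehicle wells and -100% = peptide control; nearly all actives have a fitted effect of over 45% in size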
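AMA1 (3D7) with his tag at 25 nM final met compounds first, then biotinylated RON2 peptide at 25 nM; detection used donor plus acceptor beads, 10 µg/mL apiece, read by AlphaScreen after 30 min at room temperature.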
Pf growth 96h: Primary qHTS for delayed death inhibitors of the malarial parasite plastid, 96 hour incubation. P. falciparum luciferase reporter growth, 96 h. Potency, µM (titrated, usually from 28.7 µM), for the others: at the top dose activity change, negative = inhibition, actives largely listed as inhibitors. actives 6.9% (n = 320,000)
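Delayed-death screen, second-generation endpoint: infected erythrocytes, 2% hematocrit, 0.05% parasitemia final; 96 hours at 37 C, 5% CO2; luciferase detection reagent; luminescence decrease equals reduced growth.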
Starred values were filed as active, the others as inactive; i = inactive; ? = inconclusive; nt = no result shown; [ ] = dose if it differs, or a comment. Unless noted, calls come from the whole dose curve; as a rule, active = well fitted curve in the direction sought with a large enough effect; inconclusive = small, poorly fitted or top-dose-only effect, or another doubt; inactive = no such curve, though single readings can be large; an effect the other way counts as inactive or inconclusive. Unless noted, % is set by controls: 0 for no effect and ±100 for the full control effect; potency is the fitted concentration of half-maximal effect.

SMILES	VACV Venus inh	Pf growth 48h	Vaccinia mCherry	AMA1-RON2 inh	Pf growth 96h
CC(C)Cc1nc2c(nnn2Cc2ccccc2F)c(=O)[nH]1	nt	?	nt	15%	9.3µM*
COc1ccc(N2CCN(C(=O)CCc3c(C)nc4cc(-c5ccc(OC)cc5OC)nn4c3C)CC2)cc1	-26%	nt	-30%	nt	nt
Cc1ccc(NC2=CC(=O)CC(c3ccc(Cl)cc3)C2)cc1 (stereo unspecified)	-25%	13µM*	-18%	9%[2.32 µM]	?
COC(=O)c1cc(C)nc2c1C(=O)C(=O)C=C2N1CCOCC1	4.5µM*	13µM*	?	?	-2%
Cc1ccc(NC(=O)CCS(=O)(=O)c2cc3[nH]c(=O)c(=O)[nH]c3cc2C)cc1	5%	6%	i	-10%	4.1µM*
CC(=O)c1cccc(NC2=NCC(C)S2)c1 (stereo unspecified)	-28%	nt	-10%	-2%	13µM*
CC1=CC(C)(C)Nc2ccc(OC(=O)c3ccco3)cc21	85%	12µM*	-13%	-18%	9.3µM*
Cc1ccc(C(C(=O)NCc2ccco2)N(C(=O)Cn2nnc3ccccc32)c2ccccc2)o1 (stereo unspecified)	-19%	?	nt	0%	15%
CCc1ccc(Nc2n[n+](-c3ccccc3)c(-c3ccc(SC)cc3)s2)cc1	-30%	?	-13%	0%	4.7µM*
CN1CCN(c2nc(-c3ccccc3)nc3c2oc2ccccc23)CC1	10%	?	3%	-5%	5.9µM*
CC(C)(C)NC(=O)c1ccc2c(c1)N(CC(=O)N1CCN(c3ccc(F)cc3)CC1)C(=O)C(C)(C)O2	-6%	10µM*	-9%	-17%	nt
Cc1ccc(C)c(NC(=O)C(Sc2nc3ccccc3c(=O)n2CC(C)C)c2ccccc2)c1 (stereo unspecified)	-5%	3.7µM*	i	-12%	2.6µM*
COC(=O)c1cccc(-c2cc(Cl)c3c(c2)CC(CNC(=O)c2cccnc2)O3)c1 (stereo unspecified)	0%	nt	-9%	nt	nt
CCCc1cc(=O)oc2c3c(cc(OCC(=O)N[C@@H](C)C(=O)O)c12)OC(C)(C)CC3	-3%	-1%	-4%	10%	-3%
CCN(CC)CCC(=O)Nc1cccc2c1C(=O)c1ccccc1C2=O	?	-86%	?	-20%	10µM*
Cn1c(=O)c(=O)n(C)c2cc(N3CCOCC3)c(NS(=O)(=O)c3ccc(F)c(Cl)c3)cc21	?	-10%	11µM*	-10%	32%
O=S(=O)(c1ccccc1)N1CCN(C(=S)NCc2ccccc2)CC1	-17%	2.6µM*	-15%	-26%	2.1µM*
O=C(CN1C(=O)/C(=C/c2ccco2)SC1=S)Nc1ccc(C(=O)O)c(O)c1	nt	16%	nt	-6%	?
CCNC(=O)C1CCN(Cc2cc3ccccc3n2Cc2ccc(C)cc2)CC1	-4%	nt	-13%	nt	nt
CCCC1=Nc2cc(C(=O)NCc3ccccc3)ccc2Sc2ccccc21	-19%[7.34 µM]	nt	-25%[7.34 µM]	nt	nt
Cn1nccc1C(=O)N/N=C/c1c(O)ccc2ccccc12	nt	2.6µM*	nt	93%	10µM*
CCOC(=O)N1CCN(Cc2ccc3c(c2)CN(C(=O)c2ccc4ncccc4c2)CCO3)CC1	-23%	nt	-21%	nt	nt
O=C(N/N=C/c1ccncc1)C1CC1(c1ccccc1)c1ccccc1 (stereo unspecified)	-10%	?	-11%	-3%	5.2µM*
O=C(NNc1nc(-c2ccc(Br)cc2)cs1)c1ccco1	nt	1.7µM*	nt	80%	-29%
COC(=O)C1=C(c2ccc(F)cc2OCc2ccccc2)C[C@@H]2CC[C@H]1N2C(=O)NC(C)C	-5%	9.3µM*	i	6%	?
SMILES	VACV Venus inh	Pf growth 48h	Vaccinia mCherry	AMA1-RON2 inh	Pf growth 96h
CCOc1ccc2c(c1)C(C)=CC(C)(C)N2C(=O)Nc1ccccc1F	-6%	-2%	-10%	1%	9.3µM*
COc1ccc(NC(=O)CCNS(=O)(=O)c2cccc3nsnc23)cc1Cl	5%	nt	3%	nt	nt
COc1ccc(C)cc1S(=O)(=O)N1CC(C)OC(C)C1 (stereo unspecified)	-16%	34%	-3%	2%	12µM*
O=C(CSc1c2c(nc3ccccc13)CCC2)Nc1ccc(F)cc1	-11%	nt	-14%	nt	nt
CC(=O)c1c(C)oc2ccc(O)c(CN3CCOCC3)c12	nt	nt	nt	-2%	7.4µM*
CC(=O)c1cccc(CN2CCCC(C(=O)c3ccc4c(c3)OCO4)C2)c1 (stereo unspecified)	-13%	?	-9%	-10%	?
O=C(c1cccc(N2C(=O)C3CC=CCC3C2=O)c1)N1CCCCCC1 (stereo unspecified)	nt	5%	nt	4%	0.17µM*
CN1C2CCC1/C(=C\c1ccc(F)cc1)C(=O)/C2=C/c1ccc(F)cc1	-4%	0.83µM*	-12%	-18%	-3%
Cc1cccc(NC(=O)COC(=O)c2cccc3c2C(=O)c2ccccc2C3=O)c1C	?	-25%	?	-4%	10µM*
CCC(Sc1nc2ccccc2c2nc(CCc3c(C)n[nH]c3C)nn12)C(=O)Nc1ccccc1F (stereo unspecified)	-7%	nt	-6%	nt	nt
COc1cc(Cl)c(C)cc1N1C(=O)[C@@H]2C[C@H]1CN2Cc1ccccn1	-2%	nt	-8%	nt	nt
CCOc1ccc(NS(=O)(=O)c2ccc(C(=O)NNC(=O)c3ccccc3O)cc2)cc1	?	?	7.1µM*	63%	?
Cc1cc(C)c(S(=O)(=O)N2CCCc3ccccc32)c(C)c1	nt	13µM*	nt	22%	?
Cc1c(C(=O)N/N=C/c2c(O)ccc3ccccc23)nnn1-c1nonc1N	13%	?	-24%	69%	-1%
CCCCSc1nnc2c(n1)OC(c1ccc(C)s1)Nc1ccccc1-2 (stereo unspecified)	-16%	nt	-12%	nt	nt
NC(Cc1ccc(F)cc1)c1csc(Nc2ccccn2)n1 (stereo unspecified)	?	nt	?	31%	nt
O=S(=O)(Nc1ccc(-c2ccc(N3CCCC3)nn2)cc1)c1cccc(C(F)(F)F)c1	-16%	nt	-24%	nt	nt
Cc1ccc(-c2nc(SCC(=O)NCc3ccco3)c3c(=O)n(C)c(=O)n(C)c3n2)cc1	-5%	nt	-1%	nt	nt
COc1ccccc1-c1cc(C(=O)N/N=C\c2cn(C)nc2C)c2ccccc2n1	-4%	?	i	4%	?
COc1ccc2c(c1OC)C(=O)O[C@@H]2[C@H]1c2cc3c(cc2CCN1C)OCO3	-10%	?	-15%	-3%	-13%
